The text below walks through data of PubChem BioAssay AID651949 (Broad Institute, 2012).

Structures are written as SMILES. Entries with a potency or affinity are not part of this list. Activity calls are given as the source filed them.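 Rule for the calls: active = compounds lowering cell ATP signal whose fitted half-maximal concentration is at most twice the top tested dose; inconclusive = flat curve with 30 to 70% signal loss, or poor fit; inactive = the rest.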

The assay is described as follows: HEK293T cell cytotoxicity, dose response, cytotoxicity control, CellTiter-Glo luminescence, dry powder, set 6 (AID 651949). The conditions noted are these: HEK293T viability, CellTiter-Glo ATP luminescence, 48 h; series mostly up to 26 µM; activity change, negative = cytotoxicity: at the top concentration.
`c1ccc(CSc2nnc(-c3cccs3)o2)cc1`: the “activity change, negative = cytotoxicity” value was 12.7% (inactive).

For the compound `CS(=O)(=O)c1ccc(-c2nnc(SCc3ccccc3)o2)cc1`, the “activity change, negative = cytotoxicity” value is -12.1% (inactive).

Turning to `c1ccc(CNc2nnc(-c3ccccc3)o2)cc1`, the “activity change, negative = cytotoxicity” value is -19.3% (inactive).

As to `FC1(F)CCN(CCSc2nnc(-c3ccccc3)o2)CC1`, the “activity change, negative = cytotoxicity” value was -15.2% (inactive).

Consider `FC(F)(F)Oc1ccc(CSc2nnc(-c3ccccc3)o2)cc1`, for which the “activity change, negative = cytotoxicity” value is 14.6% (inactive).

Take `Cc1cccc(CSc2nnc(-c3ccccc3)o2)c1`: the “activity change, negative = cytotoxicity” value is -20.9% (inactive).

Regarding `Cc1ccc(CSc2nnc(-c3ccccc3)o2)cc1`, the “activity change, negative = cytotoxicity” value was 3.5% (inactive).

For the compound `COc1ccc(CSc2nnc(-c3ccc(Cl)cc3)o2)nc1`, the “activity change, negative = cytotoxicity” value was -8.42% (inactive).

On to `c1ccc(-c2nnc(SCc3ncco3)o2)cc1`, for which the “activity change, negative = cytotoxicity” value is 3.27% (inactive).

For `Fc1ccc(-c2nnc(SCc3cn(-c4ccccc4)nn3)o2)cc1`, the “activity change, negative = cytotoxicity” value is -13.2% (inactive).

In the case of `c1ccc(CCc2nnc(SCc3ccccc3)o2)cc1`, the “activity change, negative = cytotoxicity” value was -20.1% (inactive).

Turning to `CS(=O)(=O)c1cccc(CSc2nnc(-c3ccccc3)o2)c1`, the “activity change, negative = cytotoxicity” value is 0.906% (inactive).

For the compound `O=S(Cc1ccccc1)c1nnc(-c2ccccc2)o1` (centres undefined), the “activity change, negative = cytotoxicity” value is -15% (inactive).

Regarding `c1ccc(-c2nnc(SCc3cscn3)o2)cc1`, the “activity change, negative = cytotoxicity” value is -17% (inactive).

Regarding `Fc1ccc(-c2nnc(SCc3ccccn3)o2)cc1`, the “activity change, negative = cytotoxicity” value is -5.83% (inactive).

Take `Fc1ccc(Cn2cc(CSc3nnc(-c4ccc(F)cc4)o3)nn2)cc1`: the “activity change, negative = cytotoxicity” value is -11.5% (inactive).

As to `c1ccc(CSc2nnc(-c3cscn3)o2)cc1`, the “activity change, negative = cytotoxicity” value is -22% (inactive).

For `N#Cc1ccccc1CSc1nnc(-c2ccccc2)o1`, the “activity change, negative = cytotoxicity” value was -15.6% (inactive).

As for `Brc1cccc(-c2nnc(SCc3ccccn3)o2)c1`, the “activity change, negative = cytotoxicity” value was -29.4% (inactive).

As for `CS(=O)(=O)c1ccccc1-c1nnc(SCc2ccccc2)o1`, the “activity change, negative = cytotoxicity” value was -29.6% (inactive).

Consider `Clc1ccccc1-c1nnc(SCc2ccccc2)o1`, for which the “activity change, negative = cytotoxicity” value was -1.75% (inactive).

As for `Fc1ccc(CSc2nnc(-c3ccc(Cl)cc3)o2)cc1`, the “activity change, negative = cytotoxicity” value is 4.47% (inactive).

As to `COc1ccccc1-c1nnc(SCc2ccccc2)o1`, the “activity change, negative = cytotoxicity” value is -0.598% (inactive).

`c1ccc(CSc2nnc(C3CCCCC3)o2)cc1`: the “activity change, negative = cytotoxicity” value was -21.4% (inactive).

Turning to `CSc1nnc(-c2ccccc2)o1`, the “activity change, negative = cytotoxicity” value is 8.23% [at 120 µM] (inactive).

For `Clc1ccc(-c2nnc(SCc3cn(-c4ccccc4)nn3)o2)cc1`, the “activity change, negative = cytotoxicity” value is 13.4% (inactive).

`Fc1ccccc1-c1nnc(SCc2ccccc2)o1`: the “activity change, negative = cytotoxicity” value was 25.8% (inactive).

As for `FC(F)(F)c1ccc(-c2nnc(SCc3ccccc3)o2)cc1`, the “activity change, negative = cytotoxicity” value is -8.43% (inactive).

For the compound `c1ccc(-c2nnc(SCc3ccncc3)o2)cc1`, the “activity change, negative = cytotoxicity” value is 3.39% (inactive).

With `c1ccc(CSc2nnc(-c3ccncc3)o2)nc1`, the “activity change, negative = cytotoxicity” value was -13.5% (inactive).

Regarding `FC(F)(F)c1ccccc1CSc1nnc(-c2ccccc2)o1`, the “activity change, negative = cytotoxicity” value was -13% (inactive).

In the case of `Clc1ccc(CSc2nnc(-c3ccccc3)o2)cc1`, the “activity change, negative = cytotoxicity” value was -5.48% (inactive).

Regarding `c1ccc(CSc2nnc(-c3cnco3)o2)cc1`, the “activity change, negative = cytotoxicity” value was -14.8% (inactive).

For the compound `O=S(=O)(Cc1ccccc1)c1nnc(-c2ccccc2)o1`, the “activity change, negative = cytotoxicity” value was -5.28% (inactive).

Take `Brc1ccc(-c2nnc(SCc3ccccn3)o2)cc1`: the “activity change, negative = cytotoxicity” value is -26.7% (inactive).

On to `COc1ccccc1CSc1nnc(-c2ccccc2)o1`, for which the “activity change, negative = cytotoxicity” value was -4.23% (inactive).

Turning to `N#Cc1ccc(CSc2nnc(-c3ccccc3)o2)cc1`, the “activity change, negative = cytotoxicity” value was 5.71% (inactive).

On to `COCCSc1nnc(-c2ccccc2)o1`, for which the “activity change, negative = cytotoxicity” value was -18.8% (inactive).

As for `Fc1ccc(CSc2nnc(-c3ccccc3)o2)cc1`, the result was inactive.
